Publication PMC7862700, “An all-to-all approach to the identification of sequence-specific readers for epigenetic DNA modifications on cytosine”

How the values were obtained:
Test in all cases: DAPPL (digital affinity profiling via proximity ligation, sequencing); 10 mM Tris-HCl pH 7.5, 50 mM NaCl, 1 mM DTT, 4% glycerol, room temperature, 30 min; GST-TFs on glutathione beads, 16-mer random dsDNA library, 0.1% formaldehyde crosslink after washing; high values mean tight binding
FEV = biological target: T1, FEV (Homo sapiens, UniProt Q99581 1-238); conditions: protein: recombinant; tags: N-terminal GST; dsDNA, one strand shown
T1 sequence: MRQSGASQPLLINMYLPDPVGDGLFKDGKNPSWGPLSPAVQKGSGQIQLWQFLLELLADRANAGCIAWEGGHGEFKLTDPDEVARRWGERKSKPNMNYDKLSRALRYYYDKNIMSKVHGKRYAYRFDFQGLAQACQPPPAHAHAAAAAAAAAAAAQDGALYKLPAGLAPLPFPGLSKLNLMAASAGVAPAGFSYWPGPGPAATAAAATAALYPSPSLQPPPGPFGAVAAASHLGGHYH
Procedure, shortened: (§1)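 Binding signal is each hexamer's read frequency for a factor divided by its frequency in the tag-only sample. The factors were GST-fused human transcription factors from yeast, captured on glutathione beads, DNA-barcoded and pooled with that sample. Pools were incubated with 200 nmole of a random double-stranded 16-mer DNA library in Tris/NaCl/DTT/glycerol buffer at room temperature for 30 min, then washed, crosslinked with 0.1% formaldehyde, proximity-ligated with BsaI/T4 ligase (1 h, 37 °C), PCR-amplified and sequenced on an Illumina NextSeq500.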

ETV5 = ETV5 (Homo sapiens, UniProt P41161 1-510); conditions: protein: recombinant; tags: N-terminal GST; dsDNA, one strand shown
Sequence of ETV5 (P41161 whole entry): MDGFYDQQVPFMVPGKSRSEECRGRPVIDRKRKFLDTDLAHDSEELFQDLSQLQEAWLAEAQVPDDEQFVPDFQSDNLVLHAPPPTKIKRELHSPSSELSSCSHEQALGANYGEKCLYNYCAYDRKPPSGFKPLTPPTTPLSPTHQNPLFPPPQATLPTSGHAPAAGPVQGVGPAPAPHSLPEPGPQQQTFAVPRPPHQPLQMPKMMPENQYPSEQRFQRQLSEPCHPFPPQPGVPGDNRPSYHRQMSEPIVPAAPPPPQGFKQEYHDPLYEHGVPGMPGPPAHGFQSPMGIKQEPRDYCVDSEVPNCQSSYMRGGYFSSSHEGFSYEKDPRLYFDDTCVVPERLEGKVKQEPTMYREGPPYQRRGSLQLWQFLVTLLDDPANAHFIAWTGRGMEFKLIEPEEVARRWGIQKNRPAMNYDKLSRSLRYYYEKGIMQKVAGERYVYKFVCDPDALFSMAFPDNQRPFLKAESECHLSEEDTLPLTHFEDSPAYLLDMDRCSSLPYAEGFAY
Procedure, shortened: as §1

HSF1 = HSF1 (Homo sapiens, UniProt Q00613 1-529); conditions: protein: recombinant; tags: N-terminal GST; chain copies: 3; dsDNA, one strand shown
Sequence of HSF1 (Q00613 whole entry): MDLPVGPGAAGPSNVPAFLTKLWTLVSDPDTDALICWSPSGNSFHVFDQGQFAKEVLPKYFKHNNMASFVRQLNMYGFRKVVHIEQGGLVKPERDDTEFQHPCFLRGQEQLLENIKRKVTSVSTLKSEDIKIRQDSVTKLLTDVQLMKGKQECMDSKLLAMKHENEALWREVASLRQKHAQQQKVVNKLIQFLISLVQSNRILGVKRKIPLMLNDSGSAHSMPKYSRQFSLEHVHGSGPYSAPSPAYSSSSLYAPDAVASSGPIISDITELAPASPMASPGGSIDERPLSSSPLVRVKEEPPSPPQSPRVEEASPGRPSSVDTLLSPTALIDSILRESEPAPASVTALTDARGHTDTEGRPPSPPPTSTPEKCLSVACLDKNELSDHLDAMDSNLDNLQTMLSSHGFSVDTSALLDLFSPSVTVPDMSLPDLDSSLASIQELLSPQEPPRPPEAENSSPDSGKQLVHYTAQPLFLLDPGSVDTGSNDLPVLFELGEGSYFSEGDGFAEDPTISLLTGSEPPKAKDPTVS
Procedure, shortened: as §1

SPIC = biological target: T2, SPIC (Homo sapiens, UniProt Q8N5J4 1-248); conditions: protein: recombinant; tags: N-terminal GST; dsDNA, one strand shown
T2 sequence: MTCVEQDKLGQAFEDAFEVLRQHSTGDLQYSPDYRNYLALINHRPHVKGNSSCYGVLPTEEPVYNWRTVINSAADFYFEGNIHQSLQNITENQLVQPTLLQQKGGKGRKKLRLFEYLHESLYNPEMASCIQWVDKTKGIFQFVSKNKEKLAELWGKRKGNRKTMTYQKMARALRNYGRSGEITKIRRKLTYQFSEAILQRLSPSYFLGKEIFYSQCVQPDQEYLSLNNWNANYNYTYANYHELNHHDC
Procedure, shortened: as §1

ELF4 = ELF4 (Homo sapiens, UniProt Q99607 1-663); conditions: protein: recombinant; tags: N-terminal GST; dsDNA, one strand shown
Sequence of ELF4 (Q99607 whole entry): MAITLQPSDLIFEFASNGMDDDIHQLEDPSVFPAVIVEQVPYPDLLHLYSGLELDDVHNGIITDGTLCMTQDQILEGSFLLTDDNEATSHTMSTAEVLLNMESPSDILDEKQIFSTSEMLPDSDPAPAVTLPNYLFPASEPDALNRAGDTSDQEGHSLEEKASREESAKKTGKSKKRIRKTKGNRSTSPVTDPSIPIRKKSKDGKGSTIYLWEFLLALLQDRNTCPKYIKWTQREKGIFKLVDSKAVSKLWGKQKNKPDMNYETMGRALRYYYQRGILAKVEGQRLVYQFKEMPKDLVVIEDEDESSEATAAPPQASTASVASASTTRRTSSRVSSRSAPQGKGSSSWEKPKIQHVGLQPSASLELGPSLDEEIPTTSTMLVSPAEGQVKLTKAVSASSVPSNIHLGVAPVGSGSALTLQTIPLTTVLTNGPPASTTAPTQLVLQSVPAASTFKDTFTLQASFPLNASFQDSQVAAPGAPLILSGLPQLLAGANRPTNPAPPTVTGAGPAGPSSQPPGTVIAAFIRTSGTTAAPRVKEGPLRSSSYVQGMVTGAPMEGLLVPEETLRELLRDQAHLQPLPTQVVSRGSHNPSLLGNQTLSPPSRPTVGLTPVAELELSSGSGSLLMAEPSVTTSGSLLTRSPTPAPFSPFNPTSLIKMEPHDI
Procedure, shortened: as §1

ETV2 = biological target: T3, ETV2 (Homo sapiens, UniProt O00321 1-342); conditions: protein: recombinant; tags: N-terminal GST; dsDNA, one strand shown
T3 sequence: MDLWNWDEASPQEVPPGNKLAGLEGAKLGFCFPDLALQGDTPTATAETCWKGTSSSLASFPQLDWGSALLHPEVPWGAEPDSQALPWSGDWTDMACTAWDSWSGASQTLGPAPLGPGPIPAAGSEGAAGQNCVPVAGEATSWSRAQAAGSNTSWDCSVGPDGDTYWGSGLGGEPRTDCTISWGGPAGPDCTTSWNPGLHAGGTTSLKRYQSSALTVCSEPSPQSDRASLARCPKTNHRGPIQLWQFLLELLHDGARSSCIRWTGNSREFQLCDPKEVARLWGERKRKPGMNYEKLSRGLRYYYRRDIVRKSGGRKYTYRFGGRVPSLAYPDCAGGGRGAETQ
Procedure, shortened: as §1

ELF3 = biological target: T4, ELF3 (Homo sapiens, UniProt P78545 1-371); conditions: protein: recombinant; tags: N-terminal GST; dsDNA, one strand shown
T4 sequence: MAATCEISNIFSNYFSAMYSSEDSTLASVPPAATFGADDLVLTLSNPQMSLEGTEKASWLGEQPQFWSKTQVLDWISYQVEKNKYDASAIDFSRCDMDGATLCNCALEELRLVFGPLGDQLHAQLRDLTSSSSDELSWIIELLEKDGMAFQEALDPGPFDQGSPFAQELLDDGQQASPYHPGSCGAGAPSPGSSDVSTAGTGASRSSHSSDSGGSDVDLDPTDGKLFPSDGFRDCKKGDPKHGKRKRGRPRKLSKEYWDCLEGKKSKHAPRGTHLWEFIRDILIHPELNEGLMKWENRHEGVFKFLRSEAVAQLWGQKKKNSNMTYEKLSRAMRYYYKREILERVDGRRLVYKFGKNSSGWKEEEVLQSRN
Procedure, shortened: as §1

CRX = CRX (Homo sapiens, UniProt O43186 1-299); conditions: protein: recombinant; tags: N-terminal GST; dsDNA, one strand shown
Sequence of CRX (O43186 whole entry): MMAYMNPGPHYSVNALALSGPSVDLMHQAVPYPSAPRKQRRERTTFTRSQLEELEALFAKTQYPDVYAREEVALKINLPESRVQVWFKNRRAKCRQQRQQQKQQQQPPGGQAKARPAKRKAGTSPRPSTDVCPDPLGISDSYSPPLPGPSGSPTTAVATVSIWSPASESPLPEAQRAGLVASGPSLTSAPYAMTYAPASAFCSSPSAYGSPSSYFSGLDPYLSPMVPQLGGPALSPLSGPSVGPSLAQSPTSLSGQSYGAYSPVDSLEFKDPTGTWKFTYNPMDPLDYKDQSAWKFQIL
Procedure, shortened: as §1

ERF = biological target: T5, ERF (Homo sapiens, UniProt P50548 1-548); conditions: protein: recombinant; tags: N-terminal GST; dsDNA, one strand shown
T5 sequence: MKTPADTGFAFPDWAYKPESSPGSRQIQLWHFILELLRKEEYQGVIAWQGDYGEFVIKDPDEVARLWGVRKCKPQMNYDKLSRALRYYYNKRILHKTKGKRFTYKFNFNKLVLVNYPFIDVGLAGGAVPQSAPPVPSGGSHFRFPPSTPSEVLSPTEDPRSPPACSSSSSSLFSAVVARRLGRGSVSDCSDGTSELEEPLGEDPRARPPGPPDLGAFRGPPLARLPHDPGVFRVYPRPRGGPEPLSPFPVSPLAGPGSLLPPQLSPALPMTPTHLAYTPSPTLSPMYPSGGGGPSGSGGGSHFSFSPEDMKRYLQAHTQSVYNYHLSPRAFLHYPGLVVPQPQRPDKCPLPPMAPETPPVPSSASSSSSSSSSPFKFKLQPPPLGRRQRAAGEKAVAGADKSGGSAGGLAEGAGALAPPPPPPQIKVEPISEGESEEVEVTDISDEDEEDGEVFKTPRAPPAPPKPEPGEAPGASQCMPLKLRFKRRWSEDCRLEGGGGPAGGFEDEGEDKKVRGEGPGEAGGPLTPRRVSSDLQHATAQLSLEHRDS
Procedure, shortened: as §1

ETV3L = biological target: T6, ETV3L (Homo sapiens, UniProt Q6ZN32 1-361); conditions: protein: recombinant; tags: N-terminal GST; dsDNA, one strand shown
T6 sequence: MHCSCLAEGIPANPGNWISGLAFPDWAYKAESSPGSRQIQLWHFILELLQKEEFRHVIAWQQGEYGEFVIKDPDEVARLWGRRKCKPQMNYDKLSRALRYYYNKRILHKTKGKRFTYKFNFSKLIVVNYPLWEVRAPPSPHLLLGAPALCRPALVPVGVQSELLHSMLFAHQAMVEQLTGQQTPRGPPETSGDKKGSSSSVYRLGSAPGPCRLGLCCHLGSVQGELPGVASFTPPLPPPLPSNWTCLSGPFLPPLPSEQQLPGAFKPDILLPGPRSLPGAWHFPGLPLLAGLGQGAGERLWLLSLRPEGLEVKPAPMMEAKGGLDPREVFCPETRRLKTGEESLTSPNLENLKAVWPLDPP
Procedure, shortened: as §1

ETS2 = biological target: T7, ETS2 (Homo sapiens, UniProt P15036 1-469); conditions: protein: recombinant; tags: N-terminal GST; dsDNA, one strand shown
T7 sequence: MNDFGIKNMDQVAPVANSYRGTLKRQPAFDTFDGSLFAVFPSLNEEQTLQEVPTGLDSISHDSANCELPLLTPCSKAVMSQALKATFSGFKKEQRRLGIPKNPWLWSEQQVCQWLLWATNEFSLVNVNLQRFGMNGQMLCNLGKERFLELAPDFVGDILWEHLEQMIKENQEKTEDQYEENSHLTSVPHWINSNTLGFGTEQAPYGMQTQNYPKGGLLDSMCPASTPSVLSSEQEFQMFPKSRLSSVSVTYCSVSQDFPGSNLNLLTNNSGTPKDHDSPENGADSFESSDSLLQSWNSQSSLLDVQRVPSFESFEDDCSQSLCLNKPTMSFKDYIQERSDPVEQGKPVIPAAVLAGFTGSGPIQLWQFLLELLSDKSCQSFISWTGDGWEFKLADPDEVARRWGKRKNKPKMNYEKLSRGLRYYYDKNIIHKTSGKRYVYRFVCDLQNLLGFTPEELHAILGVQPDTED
Procedure, shortened: as §1

SPDEF = biological target: T8, SPDEF (Homo sapiens, UniProt O95238 1-335); conditions: protein: recombinant; tags: N-terminal GST; dsDNA, one strand shown
T8 sequence: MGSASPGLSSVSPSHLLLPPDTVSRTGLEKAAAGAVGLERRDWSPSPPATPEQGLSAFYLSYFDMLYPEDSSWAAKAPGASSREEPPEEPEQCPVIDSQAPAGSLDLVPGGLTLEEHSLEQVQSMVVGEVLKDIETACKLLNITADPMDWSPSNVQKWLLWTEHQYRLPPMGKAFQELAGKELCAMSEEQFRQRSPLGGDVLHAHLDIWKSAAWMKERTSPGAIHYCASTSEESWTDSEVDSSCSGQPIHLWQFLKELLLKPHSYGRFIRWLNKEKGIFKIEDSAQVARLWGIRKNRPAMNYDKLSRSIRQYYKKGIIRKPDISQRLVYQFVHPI
Procedure, shortened: as §1

ETV7 = biological target: T9, ETV7 (Homo sapiens, UniProt Q9Y603 1-341); conditions: protein: recombinant; tags: N-terminal GST; dsDNA, one strand shown
T9 sequence: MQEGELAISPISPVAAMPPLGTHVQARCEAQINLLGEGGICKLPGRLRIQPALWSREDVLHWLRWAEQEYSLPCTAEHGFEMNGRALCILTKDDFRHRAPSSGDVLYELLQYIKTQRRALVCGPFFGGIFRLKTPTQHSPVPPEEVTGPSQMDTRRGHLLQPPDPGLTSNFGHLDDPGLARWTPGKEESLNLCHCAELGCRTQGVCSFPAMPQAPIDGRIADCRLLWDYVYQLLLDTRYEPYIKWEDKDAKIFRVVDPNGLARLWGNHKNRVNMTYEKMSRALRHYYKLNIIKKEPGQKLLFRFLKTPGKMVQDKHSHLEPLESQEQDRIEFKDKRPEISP
Procedure, shortened: as §1

ELF5 = biological target: T10, ELF5 (Homo sapiens, UniProt Q9UKW6-2 1-255); conditions: protein: recombinant; tags: N-terminal GST; dsDNA, one strand shown
T10 sequence: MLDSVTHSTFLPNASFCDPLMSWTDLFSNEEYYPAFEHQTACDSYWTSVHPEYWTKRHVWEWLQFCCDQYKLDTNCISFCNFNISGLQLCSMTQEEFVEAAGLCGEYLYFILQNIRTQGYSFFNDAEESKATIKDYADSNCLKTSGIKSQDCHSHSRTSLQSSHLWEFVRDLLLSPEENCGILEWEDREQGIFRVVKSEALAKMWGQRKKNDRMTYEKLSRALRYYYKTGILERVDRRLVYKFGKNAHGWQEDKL
Procedure, shortened: as §1

ETV3 = biological target: T11, ETV3 (Homo sapiens, UniProt P41162-2 1-143); conditions: protein: recombinant; tags: N-terminal GST; dsDNA, one strand shown
T11 sequence: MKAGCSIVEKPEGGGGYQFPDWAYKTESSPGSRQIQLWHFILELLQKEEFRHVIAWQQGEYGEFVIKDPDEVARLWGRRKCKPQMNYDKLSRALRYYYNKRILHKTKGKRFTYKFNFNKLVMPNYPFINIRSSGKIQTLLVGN
Procedure, shortened: as §1

ETV6 = ETV6 (Homo sapiens, UniProt P41212 1-452); conditions: protein: recombinant; tags: N-terminal GST; dsDNA, one strand shown
Sequence of ETV6 (P41212 whole entry): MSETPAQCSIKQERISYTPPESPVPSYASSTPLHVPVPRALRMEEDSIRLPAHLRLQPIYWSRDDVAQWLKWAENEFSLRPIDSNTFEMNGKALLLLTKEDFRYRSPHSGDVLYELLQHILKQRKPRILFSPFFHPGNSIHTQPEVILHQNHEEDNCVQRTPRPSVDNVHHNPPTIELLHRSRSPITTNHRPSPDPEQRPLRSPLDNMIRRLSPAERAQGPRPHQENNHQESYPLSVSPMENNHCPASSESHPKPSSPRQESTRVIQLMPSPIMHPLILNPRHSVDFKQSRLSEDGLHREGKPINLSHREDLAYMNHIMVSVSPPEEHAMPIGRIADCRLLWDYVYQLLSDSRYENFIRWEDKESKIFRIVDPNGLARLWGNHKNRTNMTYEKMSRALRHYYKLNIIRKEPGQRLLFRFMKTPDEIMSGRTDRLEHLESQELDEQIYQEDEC
Procedure, shortened: as §1

**Q.** CTTACG was tested. Which binding signal (FEV) did it give?
**A.** 1.06 fold enrichment (6-mer frequency, TF over GST control)

**Q.** And the binding signal (ETV5)?
**A.** 1.12 fold enrichment (6-mer frequency, TF over GST control)

**Q.** And the binding signal (HSF1)?
**A.** 1.14 fold enrichment (6-mer frequency, TF over GST control)

**Q.** And the binding signal (SPIC)?
**A.** 1.02 fold enrichment (6-mer frequency, TF over GST control)

**Q.** And the binding signal (ELF4)?
**A.** 1.14 fold enrichment (6-mer frequency, TF over GST control)

**Q.** And the binding signal (ETV2)?
**A.** 1.1 fold enrichment (6-mer frequency, TF over GST control)

**Q.** And the binding signal (ELF3)?
**A.** 1.11 fold enrichment (6-mer frequency, TF over GST control)

**Q.** And the binding signal (CRX)?
**A.** 1.5 fold enrichment (6-mer frequency, TF over GST control)

**Q.** And the binding signal (ERF)?
**A.** 1.09 fold enrichment (6-mer frequency, TF over GST control)

**Q.** What about the binding signal (ETV3L) of the same sequence?
**A.** 1.05 fold enrichment (6-mer frequency, TF over GST control)

**Q.** And the binding signal (ETS2)?
**A.** 1.13 fold enrichment (6-mer frequency, TF over GST control)

**Q.** What about the binding signal (SPDEF) of the same sequence?
**A.** 1.1 fold enrichment (6-mer frequency, TF over GST control)

**Q.** What about the binding signal (ETV7) of the same sequence?
**A.** 1.1 fold enrichment (6-mer frequency, TF over GST control)

**Q.** And the binding signal (ELF5)?
**A.** 1.15 fold enrichment (6-mer frequency, TF over GST control)

**Q.** What about the binding signal (ETV3) of the same sequence?
**A.** 1.15 fold enrichment (6-mer frequency, TF over GST control)

**Q.** What about the binding signal (ETV6) of the same sequence?
**A.** 1 fold enrichment (6-mer frequency, TF over GST control)
